This note sets out measurements from PubChem BioAssay.

Each structure is given as a SMILES string. Active and inactive are the calls of the source.

Assay [1] in a line: small molecules captured by biotinylated probe aFSTL3 – biochemical, small-molecule microarray, fluorescence 635/667, stem cell growth factor project, primary screen (AID 1064).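 Further: measures binding of the biotinylated anti-FSTL3 antibody to printed compounds.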 The settings on record: higher = more signal.
Assay [2] in a line: binders from COS7 lysate, DM2A8 probe, primary screen, torsin A project, cell lysate, small-molecule microarray, fluorescence 635/667 (AID 1065). Conditions: higher = more signal, COS7 lysate expressing mutant human TOR1A.
The nature of assay [3]: small molecules captured by biotinylated probe aFGF2 – biochemical, small-molecule microarray, fluorescence 635/667, stem cell growth factor project, primary screen (AID 1067).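 Further: measures binding of biotinylated aFGF2 protein to printed compounds on slides; z-score merges feature fluorescence and signal-to-noise across triplicate slides.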 Conditions: higher = more signal.
Assay [4] is described as follows: small molecules captured by biotinylated probe aFGF10 – biochemical, small-molecule microarray, fluorescence 635/667, stem cell growth factor project, primary screen (AID 1071).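 Further: score merges 667 nm spot intensity and signal to noise from triplicate slides.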 Conditions: higher = more signal.
Assay [5] deals with Neurogenic locus notch homolog protein 2 (Homo sapiens) (UniProt Q04721). The assay can be described thus: small molecules binding Notch2 protein – biochemical, small-molecule microarray, 635 nm fluorescence, stem cell growth factors, primary screen (AID 1073). Conditions: higher = more signal.
For assay [6], the target named is Pro-neuregulin-1, membrane-bound isoform (Homo sapiens) (UniProt Q02297). The assay can be described thus: small molecules binding neuregulin-1 protein – biochemical, small-molecule microarray, fluorescence 635/667, psychiatric disease protein project, primary screen (AID 1075).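 Further: score combines 667 nm spot fluorescence with signal to noise.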 The settings on record: NRG1 binding, 635 nm fluorescence, higher = more signal.
The test system of assay [7] is Neuregulin-1 EGF-like domain. The assay can be described thus: small molecules binding NRG1 EGF domain – biochemical, small-molecule microarray, 635 nm fluorescence, primary screen (AID 1081).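 Further: binding of the protein to compounds printed on small-molecule microarray slides.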 The settings on record: higher = more signal.
Assay [8] can be described thus: FRG1 expression reporter modulators in myotubes – cell-based, C2C12 myotubes, firefly/Renilla luciferase, luminescence, FRG1 inhibition for FSHD, primary screen (AID 1084). Conditions: FRG1 promoter luciferase, higher = more signal, called active from +8 up or from −8 down.
Assay [9] is described as follows: small molecules captured by biotinylated probe aFST – biochemical, small-molecule microarray, fluorescence 635/667, stem cell growth factor project, primary screen (AID 1086).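 Further: score merges 667 nm fluorescence with signal-to-noise of each printed compound spot.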 Conditions: higher = more signal.
Assay [10] in a line: binders of probe aHhip on microarray, primary screen, stem cell growth factor project, biochemical, small-molecule microarray, fluorescence 635/667 (AID 1087).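 Further: score merges spot fluorescence at 667nm with spot signal to noise ratio.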 The settings on record: higher = more signal.
In assay [11] the test system is PRMT1 (protein arginine N-methyltransferase 1). The assay can be described thus: small molecules binding arginine methyltransferase PRMT1 – biochemical, small-molecule microarray, 635 nm fluorescence, primary screen (AID 1088).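 Further: binding of Prmt1 protein to compounds spotted on small-molecule microarray slides.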 The settings on record: higher = more signal.
The nature of assay [12]: growth effects on S. cerevisiae YJM789 – YJM789 clinical isolate, OD600, 24 h, basal, primary screen (AID 1089).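 Further: growth of clinical yeast isolate S. cerevisiae YJM 789 seeded 1000 cells per well; test concentration not given here.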 Conditions: higher = more signal, called active from +8 up or from −8 down.
A short description of assay [13]: S. pombe growth modifiers, basal conditions – strain 972, OD600, 24 h, no modulator, primary screen (AID 1090).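 Further: basal condition with compound alone and no growth modifier present; test concentration not given here.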 Conditions: S. pombe 972 growth, higher = more signal, called active from +8 up or from −8 down.
The nature of assay [14]: budding yeast growth modifiers under rapamycin – strain BY4716, OD600, 96 h, primary screen (AID 1091). Further: test concentration not given here. Conditions: S. cerevisiae BY4716 + rapamycin, higher = more signal, called active from +8 up or from −8 down.
The target in assay [15] is Torsin-1A-interacting protein 2 (Homo sapiens) (UniProt Q8NFQ8). The assay can be described thus: small molecules binding lysate-expressed LULL1 – cell lysate, human LULL1 lysate, 635/667 nm fluorescence, primary screen (AID 1092).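 Further: probe is lysate of COS7 cells overexpressing human LULL1; score merges per-feature 667 nm fluorescence with signal-to-noise.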 Conditions: small-molecule microarray, hLULL1 lysate binding, 635 nm fluorescence; higher = more signal.
The nature of assay [16]: optical density change of DRC41 E. coli – strain DRC41, OD650, 24 h, E. coli filamentation project, primary screen (AID 1093).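 Further: MC1000 strain lacking acrAB efflux and sulA so SOS filamentation is blocked; test concentration not given here.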 The settings on record: E. coli DRC41 growth, higher = more signal, called active from +8 up or from −8 down.
Assay [17] in a line: probe aLefty2 binding to arrayed compounds – biochemical, biotinylated probe, 635/667 nm fluorescence, primary screen (AID 1094).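 Further: score merges spot fluorescence near 667 nm with spot signal-to-noise ratio.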 Conditions: small-molecule microarray, higher = more signal.
The test system of assay [18] is Noggin (protein binding on small-molecule microarray). The assay can be described thus: small molecules binding Noggin protein – biochemical, 635/667 nm fluorescence, primary screen (AID 1095).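 Further: score merges 667 nm feature fluorescence with signal to noise over triplicate slides.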 Conditions: 635 nm fluorescence, higher = more signal.
Assay [19] addresses Neurogenic locus notch homolog protein 3 (Homo sapiens) (UniProt Q9UM47). The assay can be described thus: small molecules binding NOTCH3 protein – biochemical, 635/667 nm fluorescence, primary screen (AID 1096). The settings on record: small-molecule microarray, 635 nm fluorescence, higher = more signal.
Assay [20] is described as follows: probe aEGFR binding to arrayed compounds – biochemical, biotinylated probe, 635/667 nm fluorescence, primary screen (AID 1097).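 Further: probe is a biotinylated anti-EGFR antibody binding compounds printed on slides; score combines fluorescence near 667 nm and signal to noise of each spot.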 Conditions: small-molecule microarray, higher = more signal.

Chain of Neurogenic locus notch homolog protein 3 (Homo sapiens) (Q9UM47 whole entry, looked up): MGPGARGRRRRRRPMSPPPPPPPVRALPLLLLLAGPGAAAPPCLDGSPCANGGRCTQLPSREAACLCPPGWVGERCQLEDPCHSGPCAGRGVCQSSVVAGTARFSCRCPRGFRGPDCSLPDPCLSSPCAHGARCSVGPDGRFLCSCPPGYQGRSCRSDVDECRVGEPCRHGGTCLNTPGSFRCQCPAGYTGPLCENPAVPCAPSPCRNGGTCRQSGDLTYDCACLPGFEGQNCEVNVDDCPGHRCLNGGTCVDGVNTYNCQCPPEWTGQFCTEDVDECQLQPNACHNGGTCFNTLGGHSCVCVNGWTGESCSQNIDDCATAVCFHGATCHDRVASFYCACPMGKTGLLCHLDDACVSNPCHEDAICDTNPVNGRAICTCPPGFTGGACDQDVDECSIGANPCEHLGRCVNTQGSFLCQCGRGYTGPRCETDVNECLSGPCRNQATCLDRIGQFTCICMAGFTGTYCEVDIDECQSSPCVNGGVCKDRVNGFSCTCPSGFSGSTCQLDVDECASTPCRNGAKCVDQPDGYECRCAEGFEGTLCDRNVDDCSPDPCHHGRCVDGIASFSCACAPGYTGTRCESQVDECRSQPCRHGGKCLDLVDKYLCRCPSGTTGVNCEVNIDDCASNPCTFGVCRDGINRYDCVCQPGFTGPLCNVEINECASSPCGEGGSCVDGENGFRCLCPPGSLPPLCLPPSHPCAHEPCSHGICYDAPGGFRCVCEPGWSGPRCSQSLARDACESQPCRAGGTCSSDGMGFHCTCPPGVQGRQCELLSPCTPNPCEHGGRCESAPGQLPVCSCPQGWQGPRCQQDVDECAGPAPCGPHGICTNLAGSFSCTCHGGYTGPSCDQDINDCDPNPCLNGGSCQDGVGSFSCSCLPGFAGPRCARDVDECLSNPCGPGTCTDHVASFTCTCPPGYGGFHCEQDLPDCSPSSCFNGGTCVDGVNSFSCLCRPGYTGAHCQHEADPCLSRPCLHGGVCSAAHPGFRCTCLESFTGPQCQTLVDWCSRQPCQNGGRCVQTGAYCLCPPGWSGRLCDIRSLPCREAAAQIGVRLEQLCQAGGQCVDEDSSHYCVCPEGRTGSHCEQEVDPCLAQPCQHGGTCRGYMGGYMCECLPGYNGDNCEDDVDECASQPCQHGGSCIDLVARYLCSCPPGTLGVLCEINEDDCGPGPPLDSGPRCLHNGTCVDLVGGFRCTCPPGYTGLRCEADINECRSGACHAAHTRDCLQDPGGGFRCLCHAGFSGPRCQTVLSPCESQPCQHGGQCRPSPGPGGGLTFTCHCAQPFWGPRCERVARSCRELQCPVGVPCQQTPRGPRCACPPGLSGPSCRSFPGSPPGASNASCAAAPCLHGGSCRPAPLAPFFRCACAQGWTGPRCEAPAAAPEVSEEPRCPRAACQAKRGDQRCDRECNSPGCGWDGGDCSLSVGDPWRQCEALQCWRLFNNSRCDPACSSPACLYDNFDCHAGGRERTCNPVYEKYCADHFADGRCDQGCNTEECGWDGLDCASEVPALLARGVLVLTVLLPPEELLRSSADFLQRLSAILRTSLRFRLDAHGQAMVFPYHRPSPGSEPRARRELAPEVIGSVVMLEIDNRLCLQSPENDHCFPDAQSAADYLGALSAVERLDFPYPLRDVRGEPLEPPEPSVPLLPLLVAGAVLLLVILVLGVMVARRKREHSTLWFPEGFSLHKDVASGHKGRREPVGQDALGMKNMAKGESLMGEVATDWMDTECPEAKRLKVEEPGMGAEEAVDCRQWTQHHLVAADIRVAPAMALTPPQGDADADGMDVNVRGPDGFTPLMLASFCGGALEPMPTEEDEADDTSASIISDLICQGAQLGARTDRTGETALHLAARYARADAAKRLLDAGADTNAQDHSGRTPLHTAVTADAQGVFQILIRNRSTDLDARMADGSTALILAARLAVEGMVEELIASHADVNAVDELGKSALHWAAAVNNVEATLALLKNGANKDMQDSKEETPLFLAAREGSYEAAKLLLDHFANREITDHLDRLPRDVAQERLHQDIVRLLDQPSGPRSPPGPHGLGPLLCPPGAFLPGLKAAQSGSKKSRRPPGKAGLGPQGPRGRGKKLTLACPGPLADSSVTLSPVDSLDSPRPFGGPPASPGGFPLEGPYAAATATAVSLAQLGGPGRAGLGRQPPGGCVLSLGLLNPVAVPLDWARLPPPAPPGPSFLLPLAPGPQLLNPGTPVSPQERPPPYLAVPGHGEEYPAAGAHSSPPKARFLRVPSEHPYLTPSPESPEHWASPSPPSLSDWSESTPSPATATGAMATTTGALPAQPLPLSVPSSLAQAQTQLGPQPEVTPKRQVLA
Chain of Neurogenic locus notch homolog protein 2 (Homo sapiens) (Q04721 whole entry, looked up, canonical isoform): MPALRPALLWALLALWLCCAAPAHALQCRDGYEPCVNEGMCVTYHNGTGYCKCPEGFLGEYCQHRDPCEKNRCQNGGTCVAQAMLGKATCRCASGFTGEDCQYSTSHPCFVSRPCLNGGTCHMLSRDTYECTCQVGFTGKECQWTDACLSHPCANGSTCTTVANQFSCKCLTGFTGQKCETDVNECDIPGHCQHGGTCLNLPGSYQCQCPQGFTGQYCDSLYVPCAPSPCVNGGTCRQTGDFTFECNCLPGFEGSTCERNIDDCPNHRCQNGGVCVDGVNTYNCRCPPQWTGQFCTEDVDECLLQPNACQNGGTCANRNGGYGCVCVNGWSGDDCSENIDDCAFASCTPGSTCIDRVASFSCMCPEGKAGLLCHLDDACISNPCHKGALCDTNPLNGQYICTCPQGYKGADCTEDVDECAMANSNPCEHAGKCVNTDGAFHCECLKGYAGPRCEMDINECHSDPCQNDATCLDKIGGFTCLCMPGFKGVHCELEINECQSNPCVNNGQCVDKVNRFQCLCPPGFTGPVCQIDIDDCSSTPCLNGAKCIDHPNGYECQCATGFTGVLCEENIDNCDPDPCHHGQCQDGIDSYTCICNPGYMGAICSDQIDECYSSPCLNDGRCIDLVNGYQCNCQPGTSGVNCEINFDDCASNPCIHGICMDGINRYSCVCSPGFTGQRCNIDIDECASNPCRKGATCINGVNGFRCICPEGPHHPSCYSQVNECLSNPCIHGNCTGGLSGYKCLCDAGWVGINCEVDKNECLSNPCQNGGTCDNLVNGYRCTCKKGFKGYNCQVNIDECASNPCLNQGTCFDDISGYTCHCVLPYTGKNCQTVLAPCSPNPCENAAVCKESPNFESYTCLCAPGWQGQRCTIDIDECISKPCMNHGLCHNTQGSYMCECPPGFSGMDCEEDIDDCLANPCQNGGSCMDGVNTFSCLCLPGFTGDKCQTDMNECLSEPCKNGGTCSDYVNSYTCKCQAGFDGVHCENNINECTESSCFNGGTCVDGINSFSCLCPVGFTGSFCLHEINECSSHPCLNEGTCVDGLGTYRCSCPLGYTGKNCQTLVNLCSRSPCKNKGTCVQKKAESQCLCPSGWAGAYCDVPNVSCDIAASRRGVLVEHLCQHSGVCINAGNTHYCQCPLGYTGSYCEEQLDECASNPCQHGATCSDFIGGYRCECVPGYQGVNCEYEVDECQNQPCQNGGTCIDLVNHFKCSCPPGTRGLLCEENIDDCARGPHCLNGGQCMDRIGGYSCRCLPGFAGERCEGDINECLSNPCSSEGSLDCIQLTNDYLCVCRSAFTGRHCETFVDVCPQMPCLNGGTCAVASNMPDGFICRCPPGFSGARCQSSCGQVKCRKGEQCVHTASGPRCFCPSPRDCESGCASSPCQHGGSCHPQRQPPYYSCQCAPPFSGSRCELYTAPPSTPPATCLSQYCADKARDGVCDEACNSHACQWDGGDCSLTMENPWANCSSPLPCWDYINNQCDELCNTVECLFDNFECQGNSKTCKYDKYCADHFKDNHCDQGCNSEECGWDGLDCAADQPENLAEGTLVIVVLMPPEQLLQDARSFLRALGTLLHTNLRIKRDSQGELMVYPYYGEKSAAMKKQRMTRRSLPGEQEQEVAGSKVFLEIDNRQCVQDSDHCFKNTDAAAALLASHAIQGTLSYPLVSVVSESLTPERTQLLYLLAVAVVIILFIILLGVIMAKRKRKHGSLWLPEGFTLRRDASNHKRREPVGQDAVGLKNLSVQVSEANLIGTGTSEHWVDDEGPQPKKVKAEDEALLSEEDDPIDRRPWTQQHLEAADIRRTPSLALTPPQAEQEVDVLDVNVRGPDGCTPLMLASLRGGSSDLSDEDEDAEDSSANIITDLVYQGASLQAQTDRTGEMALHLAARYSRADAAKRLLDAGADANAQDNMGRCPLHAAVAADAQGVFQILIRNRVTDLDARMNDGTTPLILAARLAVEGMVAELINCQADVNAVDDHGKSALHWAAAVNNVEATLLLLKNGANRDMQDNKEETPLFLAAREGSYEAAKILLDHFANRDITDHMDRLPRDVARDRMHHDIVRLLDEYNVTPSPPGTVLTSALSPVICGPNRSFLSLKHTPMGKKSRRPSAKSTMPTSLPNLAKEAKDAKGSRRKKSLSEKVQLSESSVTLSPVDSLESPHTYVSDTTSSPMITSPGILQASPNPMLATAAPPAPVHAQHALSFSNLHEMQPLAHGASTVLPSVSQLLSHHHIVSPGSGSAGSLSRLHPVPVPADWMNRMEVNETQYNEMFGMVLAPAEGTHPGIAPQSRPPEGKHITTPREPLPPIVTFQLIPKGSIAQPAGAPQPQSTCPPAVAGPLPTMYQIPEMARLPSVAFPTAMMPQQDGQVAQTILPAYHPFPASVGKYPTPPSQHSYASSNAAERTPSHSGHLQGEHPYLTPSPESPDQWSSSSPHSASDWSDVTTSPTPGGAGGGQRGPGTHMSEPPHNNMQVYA

As to `COC(=O)[C@H](Cc1ccccc1)N1CC2=C[C@@H](C3CC3)n3c(=O)n(C)c(=O)n3[C@H]2[C@@H]1[C@@H](O)Cc1ccccc1`, the composite z-score in assay [1] is -0.575; in assay [2] it was 1.5; in assay [3], 0.0066; in [4], 0.369; in assay [5], 0.319; in assay [6] it was 0.323. The composite z-score in assay [7] was 0.997; in assay [9], 0.559; in assay [10], -0.296; in [11], 1.06; in assay [15], 2.88; in assay [17] it was -0.136. Besides, the composite z-score worked out at 1.15 in assay [18], 1.02 in [19] and 0.142 in assay [20]. For the same compound, the z-score was 0.892 (inactive) in assay [8]; -0.973 (inactive) in assay [12]; -1.15 (inactive) in assay [13]; 0.0538 (inactive) in assay [14]; -0.89 (inactive) in assay [16].

In the case of `C=C(CCCC)/C(=C/C[C@H](OC(=O)c1ccncc1)c1ccccc1OCCO)c1cnc2ccccc2c1`, the composite z-score in [1] was -0.345; in [2] it was 1.04; in assay [3], -0.0544; in assay [4], 0.706; in [5], 0.965; in assay [6], 0.424. Besides, the composite z-score in [7] is 1.05; in assay [9], 0.228; in assay [10], 0.126; in assay [11] it was 1.55; in assay [15], 1.34; in [17] it was -0.217. In addition, the results for the composite z-score in assay [18], in assay [19] and in assay [20] were 1.27, 1.13 and -0.111, respectively. For the same compound, the z-score in assay [8] is -0.756 (inactive); in [12] it was -1.73 (inactive); in assay [13] it was -1.14 (inactive); in [14] it was 3.47 (inactive); in assay [16] it was -0.0552 (inactive).

On to `CCOC(=O)C1=CC[C@@H](c2ccccc2)N(S(=O)(=O)c2ccc(C)cc2)[C@H]1c1ccccc1C`, for which the composite z-score was 0.158 in assay [1]; -0.0515 in assay [2]; -0.0895 in assay [3]; 0.49 in assay [4]; 1.47 in assay [5]; 0.393 in assay [6]. Also, the composite z-score in assay [7] stood at 0.714; in [9], 0.789; in [10], 0.115; in [11] it was 0.473; in [15] it was 1.97; in assay [17], 0.066. Further, the figures for the composite z-score in [18], in assay [19] and in assay [20] were 0.72, 0.913 and -0.0675, respectively. Besides, the z-score in assay [8] was -3.47 (inactive); in [12] it was -0.602 (inactive); in assay [13], 0.903 (inactive); in assay [14] it was -0.3 (inactive); in assay [16], -0.3 (inactive).

Take `CCN(CC)c1ccc(N2CC=CC34O[C@@H]5C=CCCOC(=O)C5[C@H]3C(=O)N(CCCCCCO)[C@@H]4C2=O)cc1` (stereo not given in full): the composite z-score in assay [1] was -0.16; in assay [2] it was 0.345; in assay [3] it was -0.16; in assay [4], -0.286; in assay [5], -0.439; in assay [6], -0.173. The composite z-score was 1.6 in assay [7]; -0.581 in assay [9]; -0.249 in assay [10]; -0.171 in assay [11]; 2.94 in [15]; -0.192 in [17]. The results for the composite z-score in assay [18], in assay [19] and in assay [20] were -0.612, -0.619 and -0.0493, respectively. Moreover, the z-score was -0.959 (inactive) in assay [8]; -2.16 (inactive) in [12]; -0.431 (inactive) in assay [13]; -1.74 (inactive) in assay [14]; 2.49 (inactive) in assay [16].

Regarding `C=C[C@H](CO[Si](CC)(CC)CC)N(Cc1ccc(OC(C)=O)c(OC)c1)S(=O)(=O)c1ccc(Br)cc1`, the composite z-score is 0.572 in assay [1]; 1.64 in [2]; 0.365 in [3]; 0.326 in assay [4]; -0.156 in assay [5]; 1.27 in assay [6]. Further, the composite z-score in [7] was 1.05; in assay [9], 1.22; in assay [10], -0.0788; in [11], 0.87; in [15] it was 1.6; in assay [17] it was 0.476. Besides, the composite z-score is -0.0715 in [18], -0.334 in [19] and 0.0819 in [20]. Besides, the z-score was -2.48 (inactive) in assay [8]; -1.77 (inactive) in assay [12]; -1.01 (inactive) in assay [13]; 0.196 (inactive) in [14]; 0.415 (inactive) in assay [16].
